Test results published in PubChem BioAssay (Tox21).
Results filed as inconclusive are left out. A number with no mark means an inactive call. Calls come from the whole dose curve; as a rule, active = well fitted activation curve with a large enough effect in the repeat runs; inconclusive = weak or mixed curves; inactive = flat fitted curve, though single readings scatter.

Assay: Caspase-3/7 induction in HepG2 cells by small molecules, qHTS assay (AID 1346978); note: nearly all actives have a fitted effect of over 15% in size
Conditions: HepG2 caspase-3/7 activation, Caspase-Glo luminescence, 17 h; series mostly up to 92.4 µM; caspase activation: at the top concentration
Source text: National Center for Advancing Translational Sciences [NCATS] NIH Chemical Genomics Center [NCGC] U.S. Environmental Protection Agency [EPA] National Institutes of Environmental Health Sciences [NIEHS] National Toxicology Program [NTP] Assay overview: Apoptosis is a process of programmed cell death and plays a central role in the development of multicellular organisms. It is a highly regulated process and induces cell death by activating caspases, which are the members of cysteine aspartic acid-specific protease (caspase) family. Caspases involved in apoptosis are classified by their mechanism of action as initiator caspases (caspase-2, -8, -9 and -10) and executioner caspases (caspase-3, -6, and -7). Inhibition of apoptosis results in number of cancers, autoimmune diseases, inflammatory diseases and viral infection. To identify small molecule compounds that induce apoptosis, a homogeneous, luminescent Caspase-Glo 3/7 assay was used. Wild type HepG2 cells were used to screen Tox21 libraries for identifying caspase-3/7 activity inducers.
Assay Protocol Summary: HepG2 cells were dispensed at 2,000 per well in 5uL of culture medium into white solid bottom 1536-well plates (Corning Life Sciences, Corning, NY) using a Multidrop Combi (Thermo Scientific, Waltham, MA) dispenser. The assay plates were incubated at 37 C and 5% CO2 for 5hr, and then 23nL of compounds dissolved in DMSO and positive control were transferred using a Pintool station (Wako, San Diego, CA). The assay plates were incubated at 37C and 5% CO2 for 17hr. For caspase-3/7 activity read, 4uL of Caspase-Glo 3/7 reagent (Promega Corporation, Madison, WI) was added to each well of the assay plates using Flying Reagent Dispenser (FRD, Aurora Discovery, San Diego, CA) and incubated the assay plates at room temperature for 30min. The luminescence signal was quantified using a ViewLux plate reader (Perkin Elmer, Shelton, CT).
% is set by controls: 0 for no effect and ±100 for the full control effect.

Structure (SMILES)	caspase activation
CCCCCCCCCCCCN1CCCCCC1=O	-0.652%
CC(C)Nc1ccc(NC(C)C)c2c1C(=O)c1ccccc1C2=O	-5.49% [at 42.5 µM]
Brc1c2ccccc2c(Br)c2ccccc12	0.0205% [at 8.39 µM]
CC(COCCO)OCCO (stereo not given)	0.0438%
CCCCC	-9.27%
O=P(O)(OCc1ccccc1)OCc1ccccc1	-2.03%
CC(C)CC(=O)C1C(=O)c2ccccc2C1=O	-4.05%
O=[N+]([O-])c1cccc(S(=O)(=O)O)c1	-0.602%
CCCCCCCCCCO[C@@H]1O[C@H](CO)[C@@H](O)[C@H](O)[C@H]1O	0.372%
O=C(O)C(S)C(S)C(=O)O (stereo not given)	-1.45% [at 42.5 µM]
NC(=O)C(c1ccccc1)(c1ccccc1)[C@@H]1CCN(CCc2ccc3c(c2)CCO3)C1	-0.164% [at 42.5 µM]
Cc1ncc(CO)c(C=O)c1O	0.276% [at 42.5 µM]
C/C=C/C=C/CO	-0.158%
CN(C)CCN(Cc1ccsc1)c1ccccn1	1.16% [at 42.5 µM]
CCCn1cnc2c1c(=O)n(CCCCC(C)=O)c(=O)n2C	1.95% [at 42.5 µM]
CCCCC(CC)COC(=O)CCCCCCCCC(=O)OCC(CC)CCCC (stereo not given)	-0.132%
CCN(CC)c1ccc(C(=C2C=CC(=[N+](CC)CC)C=C2)c2cc(S(=O)(=O)O)ccc2S(=O)(=O)[O-])cc1	-11.4% [at 42.5 µM]
C=C(C)C(=O)OCC	0.0432%
O=C(O)c1nc(Cl)c(Cl)c(Cl)c1Cl	0.93%
COc1ccc(-c2nc3ccc(C4=NNC(=O)CC4C)cc3[nH]2)cc1 (stereo not given)	3.62% [at 42.5 µM]

Structure (SMILES)	caspase activation
O=C(O)CC(=O)C(=O)O	-0.277%
Cc1ccccc1S(=O)(=O)O	-1.47%
C[C@H]1C[C@H]2[C@@H]3CCC4=CC(=O)C=C[C@]4(C)[C@@]3(Cl)[C@@H](O)C[C@]2(C)[C@@]1(O)C(=O)CO	-1.94% [at 42.5 µM]
Clc1ccc(Cn2c(CN3CCCC3)nc3ccccc32)cc1	-3.41% [at 42.5 µM]
NS(=O)(=O)c1ccc(N2CCCCS2(=O)=O)cc1	-0.485% [at 42.5 µM]
O=C1OC(CN2CCOCC2)CN1/N=C/c1ccc([N+](=O)[O-])o1 (stereo not given)	-1.66% [at 42.5 µM]
CCN(CC)CCOC(=O)C(c1ccccc1)C1CCCCC1 (stereo not given)	0.651% [at 42.5 µM]
CN(C)C(=O)NC1(c2ccccc2)CCN(CC[C@@]2(c3ccc(F)c(F)c3)CN(C(=O)c3ccccc3)CCO2)CC1	1.51%
OC(CN1CCC(Cc2ccc(F)cc2)CC1)c1ccc(Cl)cc1 (stereo not given)	11.1% [at 42.5 µM]
CN(C)CCN(Cc1ccc(Cl)cc1)c1ccccn1	-0.802% [at 42.5 µM]
CC1(c2ccccc2)OC(C(=O)O)=CC1=O (stereo not given)	-2.32% [at 42.5 µM]
O=C(O)C1(C(=O)O)CCC1.[NH2-].[NH2-].[Pt+2]	-0.032% [at 42.5 µM]
CC(=O)[O][Al][O]C(C)=O	-0.155%
CCNc1cc(O)ccc1C	-6.68%
Nc1cccc(S(=O)(=O)c2cccc(N)c2)c1	-0.895%
C#C[C@]1(O)CC[C@H]2[C@@H]3CCc4cc(OC5CCCC5)ccc4[C@H]3CC[C@@]21C	6.39% [at 42.5 µM]
COc1cc2nc(Cl)nc(N)c2cc1OC	-0.406% [at 42.5 µM]
CCOC(=O)NCCOc1ccc(Oc2ccccc2)cc1	-5.62%
Nc1ccc(N)c2c1C(=O)c1ccccc1C2=O	-9.33%
CCCCCCCCCCCC(=O)OC[C@@H](O)[C@H]1OC[C@H](OCCO)[C@H]1OCCO	0.175%
